This is part of a sample that, as a whole, favours compounds with a hit. Of some 83,000 tested, about 20% had one in any assay.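 Step 1: grow cells in 96-well plates. Step 2: add test compound at a single concentration. Step 3: incubate 48 h. Step 4: record percent growth.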 Activity calls are given as the source filed them.

The assay concerns SNB-19 CNS. Description: NCI-60 one-dose screen, 48 h (100 = growth as untreated, 0 = no growth, -100 = all killed). The following applies: 10 µM unless noted. As to the method: Growth inhibition of the SNB-19 human tumor cell line is measured as a screen for anti-cancer activity. Cells are grown in 96 well plates and exposed to the test compound for 48 hours. Compounds are tested at a single concentration, which is 10^-5 M for most compounds. The reported endpoint is percent growth (GI% or GIPRCNT), where numbers from 0 - 100% represent growth inhibition, and numbers from -100% - 0 represent cell death. For example, a value of 40 represents 60% growth inhibition. A value of 0 means no net growth occurred over the course of the experiment. A value of -40 indicates 40% of cells at the beginning of the experiment died by the end of the experiment. A value of -100 means all cells are dead at the end of the experiment.
NCI-60 Human Tumor Cell Lines Screen was performed using the standard one-dose NCI protocol, which is described in more detail at https://dtp.cancer.gov/discovery_development/nci-60/default.htm.
Compounds with GIPRCNT values below 10 were considered active. Activity score was based on GIPRCNT using the following formula: […]
Score is 0 for GIPRCNT values of 100 or above, 50 for GIPRCNT values of 0, and 100 for GIPRCNT values of -100.
Regarding `CC(C)=CCC[C@H](C(=O)O)[C@@H]1CC[C@]2(C)C3=C(CC[C@@]12C)[C@@]1(C)CC[C@H](O)C(C)(C)[C@@H]1CC3`, the growth is 97.1% (inactive). With `CN(C)CC(C(=O)Cc1ccccc1)c1ccccc1` (stereo not given) the figure was 100% (inactive).

With `COc1ccc(S(=O)(=O)Nc2c(/C=C\c3cc(OC)c(OC)c(OC)c3)ccc(OC)c2O)cc1OC`, the growth was 39% (inactive).

In the case of `CC(=O)O[C@H]1C(=O)[C@@]2(C)[C@H]([C@H](OC(=O)c3ccccc3)[C@]3(O)C[C@H](OC(=O)[C@H](OC(=O)OC[C@@H]4COC(C)(C)O4)[C@@H](NC(=O)c4ccccc4)c4ccccc4)C(C)=C1C3(C)C)[C@]1(OC(C)=O)CO[C@@H]1C[C@@H]2O`, the growth was 12.7% (inactive). As to `COc1cccc(C=NC(Cc2cnc[nH]2)C(=O)O)c1O` (stereo not given), the growth was 96.1% (inactive). Turning to `CC(=O)O[C@H](C[C@H](C(C)C)N(C)C(=O)[C@@H](NC(=O)[C@H]1CCCN1C)C(C)C)c1nc(C(=O)N[C@@H](Cc2ccccc2)C[C@H](C)C(=O)O)c(C)s1`, the growth is 33.2% (inactive).

On to `C=CC[n+]1ccc(-c2cc[n+](CC=C)cc2)cc1`, for which the growth is 111% (inactive). For the molecule `CC[C@]12C=CCN3CC[C@@]4(c5ccc(OC)cc5N(C)[C@H]4[C@@](O)(C(=O)OC)[C@@H]1OC(=O)CCCC[P+](c1ccccc1)(c1ccccc1)c1ccccc1)[C@@H]32`, the growth was 12.7% (inactive).

For the molecule `CCCCCCCCCCCCCCCCCC1OC[C@@H](COC(=O)O[C@@H](C(=O)O[C@H]2C[C@@]3(O)[C@@H](OC(=O)c4ccccc4)[C@@H]4[C@]5(OC(C)=O)CO[C@@H]5C[C@H](O)[C@@]4(C)C(=O)[C@H](OC(C)=O)C(=C2C)C3(C)C)[C@@H](NC(=O)c2ccccc2)c2ccccc2)O1` (stereo not given in full), the growth was 62.1% (inactive). With `CCC(O)(CN)c1ccccc1` (stereo not given), the growth was 106% (inactive). On to `Cn1cc(-c2csc(-c3cn(CCCCN4CCCCC4)c4ccc(F)cc34)n2)c2cccnc21`, for which the growth is 87.1% (inactive). Take `Nc1ccc(Cl)cc1`: the growth is 103% (inactive).

`O=C1NC(=O)C(=Cc2cn(C(=O)c3ccccc3)c3ccccc23)C(=O)N1`: the growth was 97.6% (inactive). The figure for `CN1C(=O)N[C@H]2[C@@H]3NC(=O)c4ccc(Br)n4[C@@H]3C[C@]21O` is -15.6% (active); for `CC(C)CCC(=O)O[C@H]1CC[C@H]2[C@@H]3CCC4=CC(=O)CC[C@]4(C)[C@H]3CC[C@]12C` it is 105% (inactive). Regarding `NC(=S)c1cn(C2OC(CO)C(O)C2O)c2ncnc(N)c12` (stereo not given), the growth is 9.97% (active). For `CNC(=O)Oc1cccc(C(F)(F)F)c1`, the growth was 103% (inactive). For the molecule `CCc1ccccc1[C@@H]1C[C@]2(C)CCO[C@@H]2OO1`, the growth was 93.6% (inactive). The figure for `COc1ccc2c(c1)c(C1(O)CC(CSC#N)OC1=O)cn2C(=O)c1ccc(Cl)cc1` (stereo not given) is 99.3% (inactive); for `Cc1c(NS(=O)(=O)c2ccccc2)ccc([N+](=O)[O-])c1Cl` it is 61.7% (inactive); for `COc1cc(/C=N/C2=C(C#N)C(c3ccco3)c3c(c4cc(C)ccc4oc3=O)O2)cc(OC)c1OC` (stereo not given) it is 98.2% (inactive). Consider `CC1=C(O)[C@@](C)(CCCCC[C@H](C)CCCCc2ccc(O)cc2)OOC1=O`, for which the growth is 101% (inactive). As for `CC(=O)O[C@H]1CC[C@H]2[C@@H]3CC=C4c5nc(-c6ccccc6)sc5CC[C@]4(C)[C@H]3CC[C@]12C`, the growth was 67.4% (inactive).

`Cc1cccc(N2CCN(C(C)C#N)CC2)c1` (stereo not given): the growth is 115% (inactive). With `COC(=O)[C@]12CCC(C)(C)C[C@H]1[C@H]1C(=O)C[C@@H]3[C@@]4(C)C[C@@]5(CC(C)(C)[C@@H]4CC[C@@]3(C)[C@]1(C)CC2)OO[C@@](C)(C(F)(F)F)O5`, the growth is 91.7% (inactive). In the case of `NC(=O)c1c(Br)n(C2OC(CO)C(O)C2O)c2ncnc(N)c12` (stereo not given), the growth was 53.9% (inactive).

For `O=C(O)c1c(Cl)n(Cc2ccc(O)cc2)c2ccc(O)cc12`, the growth was 106% (inactive).

Turning to `Nc1ncnc2n[nH]nc12`, the growth was 93.5% (inactive). For the molecule `CC12CCC=CC1CCC1C2CCC2(C)C(c3ccc(=O)oc3)CCC12O` (stereo not given), the growth was -99.9% (active).

Consider `C=CCn1cc(C=C2C(=O)N(C)C(=O)N(C)C2=O)c2ccccc21`, for which the growth was 96.2% (inactive). With `c1cc2c(c3c1CCNC3)OCO2` the figure was 106% (inactive); with `N/C(=N/N=C/c1ccncc1)N[N+](=O)[O-]`, 104% (inactive).

For the molecule `COc1ccc(/C=C\c2cc(OC)c(OC)c(OC)c2)cc1NC(=O)/C=C/c1ccc(OC)c(OC)c1`, the growth is 36.6% (inactive).

Regarding `COc1ccc(C(=O)c2cc(OC)c(OC)c(OC)c2)cc1OC(C)=O`, the growth is 28.3% (inactive).

`O=C1Nc2ccccc2C2c3cccn3-c3ccccc3CN12` (stereo not given): the growth is 73.4% (inactive).

With `COc1cc(C=C2c3ccccc3C(=O)c3ccccc32)ccc1OCCCCOc1cc2c(cc1OC)C(=O)N1CCCC1C=N2` (stereo not given), the growth was -89.2% (active). `CCOC(=O)[C@@H](C)C[C@H](Cc1ccccc1)NC(=O)c1csc([C@@H](C[C@H](C(C)C)N(C)C(=O)CNC(=O)[C@H]2CCCCN2C)OC(C)=O)n1`: the growth was 17.4% (inactive).

With `O=C1CC2(CC3(Cl)C(Cl)=C(Cl)C2(Cl)C3(Cl)Cl)C(=O)O1` (stereo not given), the growth was 106% (inactive). Take `CC(=O)O[C@H]1CC[C@@]2(C)C(=CC[C@H]3[C@@H]4C[C@@H](N5CC5)[C@H](C(C)=O)[C@@]4(C)CC[C@@H]32)C1`: the growth was 100% (inactive). With `C=CCc1cc2c(cc1OCC)OCO2`, the growth was 99.7% (inactive).

The values are drawn from PubChem BioAssay (NCI).
